# Assay results reported in publication PMC7862700, “An all-to-all approach to the identification of sequence-specific readers for epigenetic DNA modifications on cytosine”.
# Experiments:
# Test in all cases: DAPPL (digital affinity profiling via proximity ligation, sequencing); 10 mM Tris-HCl pH 7.5, 50 mM NaCl, 1 mM DTT, 4% glycerol, room temperature, 30 min; GST-TFs on glutathione beads, 16-mer random dsDNA library, 0.1% formaldehyde crosslink after washing; high values mean tight binding
# FLI1 = target: T1, FLI1 (Homo sapiens, UniProt Q01543 1-452); conditions: protein: recombinant; tags: N-terminal GST; dsDNA, one strand shown
# T1 sequence: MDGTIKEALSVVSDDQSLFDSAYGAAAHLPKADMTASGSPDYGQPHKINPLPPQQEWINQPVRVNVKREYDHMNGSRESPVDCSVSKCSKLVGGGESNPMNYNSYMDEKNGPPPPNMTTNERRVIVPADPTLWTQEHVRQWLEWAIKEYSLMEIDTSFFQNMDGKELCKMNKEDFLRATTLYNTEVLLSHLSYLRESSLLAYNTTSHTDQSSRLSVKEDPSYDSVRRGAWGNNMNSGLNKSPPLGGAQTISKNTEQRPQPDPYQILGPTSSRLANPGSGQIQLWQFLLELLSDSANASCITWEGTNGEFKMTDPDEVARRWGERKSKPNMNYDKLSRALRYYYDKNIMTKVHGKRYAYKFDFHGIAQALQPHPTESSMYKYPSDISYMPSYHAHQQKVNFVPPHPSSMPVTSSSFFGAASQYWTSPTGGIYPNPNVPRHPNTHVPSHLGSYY
# How it was run: (§1)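 Binding signal is given per hexamer as its read frequency for a factor divided by its frequency in the tag-only sample. GST-fused human transcription factors were expressed in yeast, captured on glutathione beads, barcoded with DNA and pooled with that sample, then incubated with 200 nmole of a 16-mer random double-stranded DNA library in Tris/NaCl/DTT/glycerol buffer for 30 min at room temperature. The pools were then washed, crosslinked, proximity-ligated, amplified by PCR and sequenced on an Illumina NextSeq500.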
# ELK1 = target: T2, ELK1 (Homo sapiens, UniProt P19419 1-428); conditions: protein: recombinant; tags: N-terminal GST; dsDNA, one strand shown
# T2 sequence: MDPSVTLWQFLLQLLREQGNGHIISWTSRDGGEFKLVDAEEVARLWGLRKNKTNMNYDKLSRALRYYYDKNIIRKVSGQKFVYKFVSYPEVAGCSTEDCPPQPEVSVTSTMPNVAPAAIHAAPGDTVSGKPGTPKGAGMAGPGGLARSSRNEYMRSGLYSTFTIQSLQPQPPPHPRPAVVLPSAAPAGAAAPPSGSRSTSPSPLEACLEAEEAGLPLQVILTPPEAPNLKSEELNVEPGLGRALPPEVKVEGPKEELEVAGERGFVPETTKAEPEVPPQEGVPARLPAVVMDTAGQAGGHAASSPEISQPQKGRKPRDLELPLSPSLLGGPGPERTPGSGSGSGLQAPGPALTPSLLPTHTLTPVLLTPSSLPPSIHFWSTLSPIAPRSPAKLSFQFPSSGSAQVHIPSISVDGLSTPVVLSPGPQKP
# How it was run: as §1
# GABPA = target: T3, GABPA (Homo sapiens, UniProt Q06546 1-454); conditions: protein: recombinant; tags: N-terminal GST; dsDNA, one strand shown
# T3 sequence: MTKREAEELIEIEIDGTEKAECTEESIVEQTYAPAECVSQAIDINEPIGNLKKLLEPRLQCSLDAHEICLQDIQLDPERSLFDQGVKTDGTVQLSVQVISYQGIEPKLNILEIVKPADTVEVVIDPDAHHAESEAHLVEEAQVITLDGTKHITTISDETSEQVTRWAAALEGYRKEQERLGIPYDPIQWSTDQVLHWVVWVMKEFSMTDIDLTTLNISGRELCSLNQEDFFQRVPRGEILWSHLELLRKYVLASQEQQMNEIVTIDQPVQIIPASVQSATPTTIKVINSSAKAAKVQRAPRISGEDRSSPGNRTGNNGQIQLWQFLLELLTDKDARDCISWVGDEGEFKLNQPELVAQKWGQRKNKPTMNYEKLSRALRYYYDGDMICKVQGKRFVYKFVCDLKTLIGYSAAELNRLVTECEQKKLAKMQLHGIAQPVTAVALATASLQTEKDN
# How it was run: as §1
# ERG = target: T4, ERG (Homo sapiens, UniProt P11308 1-479); conditions: protein: recombinant; tags: N-terminal GST; dsDNA, one strand shown
# T4 sequence: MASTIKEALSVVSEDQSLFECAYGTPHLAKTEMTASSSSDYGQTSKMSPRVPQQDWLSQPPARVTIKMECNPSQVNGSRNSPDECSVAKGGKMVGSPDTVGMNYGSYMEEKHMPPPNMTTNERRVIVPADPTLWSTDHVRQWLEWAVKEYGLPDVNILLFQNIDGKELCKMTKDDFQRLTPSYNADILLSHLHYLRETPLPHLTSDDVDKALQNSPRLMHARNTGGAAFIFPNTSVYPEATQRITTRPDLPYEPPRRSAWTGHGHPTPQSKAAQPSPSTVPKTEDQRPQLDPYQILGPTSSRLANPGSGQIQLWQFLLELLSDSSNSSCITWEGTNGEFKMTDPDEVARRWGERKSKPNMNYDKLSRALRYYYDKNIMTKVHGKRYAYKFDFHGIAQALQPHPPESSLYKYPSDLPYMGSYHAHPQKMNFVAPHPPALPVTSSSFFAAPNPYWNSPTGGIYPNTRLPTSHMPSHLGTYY
# How it was run: as §1
# ELF1 = ELF1 (Homo sapiens, UniProt P32519 1-619); conditions: protein: recombinant; tags: N-terminal GST; dsDNA, one strand shown
# Chain of ELF1 (P32519 whole entry): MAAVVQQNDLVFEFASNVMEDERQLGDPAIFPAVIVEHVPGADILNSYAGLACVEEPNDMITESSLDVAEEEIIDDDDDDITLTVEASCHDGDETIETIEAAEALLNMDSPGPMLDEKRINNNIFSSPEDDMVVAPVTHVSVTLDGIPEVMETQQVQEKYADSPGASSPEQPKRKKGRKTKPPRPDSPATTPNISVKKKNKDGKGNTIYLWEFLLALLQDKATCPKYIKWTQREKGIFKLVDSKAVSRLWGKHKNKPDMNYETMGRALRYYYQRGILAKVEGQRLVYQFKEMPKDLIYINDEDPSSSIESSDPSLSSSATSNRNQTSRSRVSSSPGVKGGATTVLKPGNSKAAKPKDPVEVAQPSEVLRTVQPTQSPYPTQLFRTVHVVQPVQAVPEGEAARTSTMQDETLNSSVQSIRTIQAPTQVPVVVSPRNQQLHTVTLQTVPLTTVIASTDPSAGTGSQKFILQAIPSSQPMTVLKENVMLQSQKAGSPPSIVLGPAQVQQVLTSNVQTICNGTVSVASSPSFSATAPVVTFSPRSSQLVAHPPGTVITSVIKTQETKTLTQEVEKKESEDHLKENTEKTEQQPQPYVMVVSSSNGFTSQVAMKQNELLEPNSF
# How it was run: as §1
# EHF = target: T5, EHF (Homo sapiens, UniProt Q9NZC4 1-300); conditions: protein: recombinant; tags: N-terminal GST; dsDNA, one strand shown
# T5 sequence: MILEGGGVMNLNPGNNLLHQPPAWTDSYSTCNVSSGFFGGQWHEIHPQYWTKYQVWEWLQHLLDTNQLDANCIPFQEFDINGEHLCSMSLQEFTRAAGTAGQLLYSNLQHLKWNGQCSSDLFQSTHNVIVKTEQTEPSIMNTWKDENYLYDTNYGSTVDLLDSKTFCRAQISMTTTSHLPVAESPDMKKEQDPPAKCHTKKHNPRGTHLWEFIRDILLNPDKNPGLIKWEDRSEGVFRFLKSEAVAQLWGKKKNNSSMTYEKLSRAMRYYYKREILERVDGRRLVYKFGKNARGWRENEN
# How it was run: as §1
# SPI1 = SPI1 (Homo sapiens, UniProt P17947 1-270); conditions: protein: recombinant; tags: N-terminal GST; dsDNA, one strand shown
# How it was run: as §1
# SPIB = SPIB (Homo sapiens, UniProt Q01892 1-262); conditions: protein: recombinant; tags: N-terminal GST; dsDNA, one strand shown
# Chain of SPIB (Q01892 whole entry): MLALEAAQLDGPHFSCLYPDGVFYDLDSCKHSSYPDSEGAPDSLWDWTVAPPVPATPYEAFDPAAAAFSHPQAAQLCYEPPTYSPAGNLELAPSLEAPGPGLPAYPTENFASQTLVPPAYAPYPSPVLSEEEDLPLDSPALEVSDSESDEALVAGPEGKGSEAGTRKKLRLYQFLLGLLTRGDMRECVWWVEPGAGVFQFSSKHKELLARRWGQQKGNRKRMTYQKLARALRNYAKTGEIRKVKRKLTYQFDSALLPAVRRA
# How it was run: as §1
# ELK3 = target: T6, ELK3 (Homo sapiens, UniProt P41970 1-407); conditions: protein: recombinant; tags: N-terminal GST; dsDNA, one strand shown
# T6 sequence: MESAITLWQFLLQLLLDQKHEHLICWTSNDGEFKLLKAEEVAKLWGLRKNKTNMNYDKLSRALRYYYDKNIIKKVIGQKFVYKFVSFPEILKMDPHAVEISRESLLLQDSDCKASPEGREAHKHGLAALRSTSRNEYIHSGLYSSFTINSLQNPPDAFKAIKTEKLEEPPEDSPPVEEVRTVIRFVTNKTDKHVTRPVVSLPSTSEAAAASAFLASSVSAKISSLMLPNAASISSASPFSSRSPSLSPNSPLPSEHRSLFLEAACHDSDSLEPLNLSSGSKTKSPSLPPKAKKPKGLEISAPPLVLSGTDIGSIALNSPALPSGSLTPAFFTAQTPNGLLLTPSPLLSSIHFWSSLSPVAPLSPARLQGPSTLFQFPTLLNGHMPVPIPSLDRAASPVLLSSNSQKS
# How it was run: as §1
# FEV = target: T7, FEV (Homo sapiens, UniProt Q99581 1-238); conditions: protein: recombinant; tags: N-terminal GST; dsDNA, one strand shown
# T7 sequence: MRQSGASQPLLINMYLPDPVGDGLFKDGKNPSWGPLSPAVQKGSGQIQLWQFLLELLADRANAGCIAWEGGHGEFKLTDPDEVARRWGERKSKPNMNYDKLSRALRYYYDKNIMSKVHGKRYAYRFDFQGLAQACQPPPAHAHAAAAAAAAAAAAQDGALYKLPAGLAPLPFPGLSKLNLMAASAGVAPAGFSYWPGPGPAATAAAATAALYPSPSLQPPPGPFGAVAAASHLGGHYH
# How it was run: as §1
# ETV5 = ETV5 (Homo sapiens, UniProt P41161 1-510); conditions: protein: recombinant; tags: N-terminal GST; dsDNA, one strand shown
# Chain of ETV5 (P41161 whole entry): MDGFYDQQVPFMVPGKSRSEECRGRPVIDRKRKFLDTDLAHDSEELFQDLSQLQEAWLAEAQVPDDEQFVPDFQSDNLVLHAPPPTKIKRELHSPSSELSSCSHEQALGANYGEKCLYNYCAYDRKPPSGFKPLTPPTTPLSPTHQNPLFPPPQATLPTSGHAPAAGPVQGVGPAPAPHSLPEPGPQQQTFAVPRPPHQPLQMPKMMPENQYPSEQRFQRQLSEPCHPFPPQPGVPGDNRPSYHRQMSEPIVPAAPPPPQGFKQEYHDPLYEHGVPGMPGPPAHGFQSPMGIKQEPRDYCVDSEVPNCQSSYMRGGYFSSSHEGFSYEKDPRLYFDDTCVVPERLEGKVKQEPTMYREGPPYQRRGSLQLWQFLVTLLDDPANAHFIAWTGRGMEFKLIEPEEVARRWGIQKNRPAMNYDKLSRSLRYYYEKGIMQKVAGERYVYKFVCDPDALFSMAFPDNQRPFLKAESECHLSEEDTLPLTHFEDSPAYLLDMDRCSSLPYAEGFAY
# How it was run: as §1
# HSF1 = HSF1 (Homo sapiens, UniProt Q00613 1-529); conditions: protein: recombinant; tags: N-terminal GST; chain copies: 3; dsDNA, one strand shown
# Chain of HSF1 (Q00613 whole entry): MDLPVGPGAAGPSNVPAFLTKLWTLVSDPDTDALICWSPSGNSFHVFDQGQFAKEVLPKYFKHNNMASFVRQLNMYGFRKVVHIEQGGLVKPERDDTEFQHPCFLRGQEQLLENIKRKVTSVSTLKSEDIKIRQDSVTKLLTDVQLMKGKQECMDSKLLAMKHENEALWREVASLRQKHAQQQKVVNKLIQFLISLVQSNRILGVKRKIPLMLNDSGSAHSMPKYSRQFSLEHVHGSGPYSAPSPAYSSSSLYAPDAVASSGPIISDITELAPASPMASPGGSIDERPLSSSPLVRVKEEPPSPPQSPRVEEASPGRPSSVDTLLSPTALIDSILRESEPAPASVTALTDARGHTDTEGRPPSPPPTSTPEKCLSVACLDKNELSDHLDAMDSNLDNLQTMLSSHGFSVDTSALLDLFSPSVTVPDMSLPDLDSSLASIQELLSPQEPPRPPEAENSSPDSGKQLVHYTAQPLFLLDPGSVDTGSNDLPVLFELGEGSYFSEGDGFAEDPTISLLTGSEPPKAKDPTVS
# How it was run: as §1
# SPIC = target: T8, SPIC (Homo sapiens, UniProt Q8N5J4 1-248); conditions: protein: recombinant; tags: N-terminal GST; dsDNA, one strand shown
# T8 sequence: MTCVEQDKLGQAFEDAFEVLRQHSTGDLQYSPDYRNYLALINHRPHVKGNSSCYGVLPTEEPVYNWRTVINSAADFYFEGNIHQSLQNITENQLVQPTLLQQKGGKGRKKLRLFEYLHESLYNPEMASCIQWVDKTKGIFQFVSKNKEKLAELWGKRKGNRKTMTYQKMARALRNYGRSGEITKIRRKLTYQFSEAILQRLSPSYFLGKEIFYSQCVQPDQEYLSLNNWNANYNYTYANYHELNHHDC
# How it was run: as §1
# ELF4 = ELF4 (Homo sapiens, UniProt Q99607 1-663); conditions: protein: recombinant; tags: N-terminal GST; dsDNA, one strand shown
# Chain of ELF4 (Q99607 whole entry): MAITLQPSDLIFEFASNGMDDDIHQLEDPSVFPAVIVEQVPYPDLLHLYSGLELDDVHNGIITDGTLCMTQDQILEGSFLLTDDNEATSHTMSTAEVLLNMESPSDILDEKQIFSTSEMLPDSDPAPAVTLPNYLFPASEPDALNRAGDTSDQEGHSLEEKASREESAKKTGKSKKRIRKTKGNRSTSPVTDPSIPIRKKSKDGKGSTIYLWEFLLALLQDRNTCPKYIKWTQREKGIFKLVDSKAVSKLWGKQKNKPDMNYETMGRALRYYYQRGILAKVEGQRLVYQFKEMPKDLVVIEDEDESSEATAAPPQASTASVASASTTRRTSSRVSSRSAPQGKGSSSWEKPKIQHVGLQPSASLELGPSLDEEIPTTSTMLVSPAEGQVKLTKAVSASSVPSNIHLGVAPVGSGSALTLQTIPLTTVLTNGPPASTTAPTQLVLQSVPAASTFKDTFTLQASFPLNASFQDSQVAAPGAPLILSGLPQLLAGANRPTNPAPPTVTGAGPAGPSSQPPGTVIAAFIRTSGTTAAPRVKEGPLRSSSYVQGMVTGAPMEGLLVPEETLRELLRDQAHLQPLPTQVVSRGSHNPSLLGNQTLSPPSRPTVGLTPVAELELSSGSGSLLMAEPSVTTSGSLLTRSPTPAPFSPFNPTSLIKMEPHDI
# How it was run: as §1
# ELK4 = target: T9, ELK4 (Homo sapiens, UniProt P28324-2 1-405); conditions: protein: recombinant; tags: N-terminal GST; dsDNA, one strand shown
# T9 sequence: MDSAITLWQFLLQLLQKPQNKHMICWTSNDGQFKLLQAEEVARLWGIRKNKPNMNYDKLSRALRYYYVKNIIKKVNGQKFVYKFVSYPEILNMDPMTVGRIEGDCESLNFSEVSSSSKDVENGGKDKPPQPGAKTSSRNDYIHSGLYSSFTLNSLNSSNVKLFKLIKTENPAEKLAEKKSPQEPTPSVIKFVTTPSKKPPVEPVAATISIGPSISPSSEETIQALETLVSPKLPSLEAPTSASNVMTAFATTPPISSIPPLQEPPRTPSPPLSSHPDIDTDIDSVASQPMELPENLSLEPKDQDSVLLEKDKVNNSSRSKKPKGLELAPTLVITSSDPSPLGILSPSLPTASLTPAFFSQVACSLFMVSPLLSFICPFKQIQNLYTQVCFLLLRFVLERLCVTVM
# How it was run: as §1
# ETV2 = target: T10, ETV2 (Homo sapiens, UniProt O00321 1-342); conditions: protein: recombinant; tags: N-terminal GST; dsDNA, one strand shown
# T10 sequence: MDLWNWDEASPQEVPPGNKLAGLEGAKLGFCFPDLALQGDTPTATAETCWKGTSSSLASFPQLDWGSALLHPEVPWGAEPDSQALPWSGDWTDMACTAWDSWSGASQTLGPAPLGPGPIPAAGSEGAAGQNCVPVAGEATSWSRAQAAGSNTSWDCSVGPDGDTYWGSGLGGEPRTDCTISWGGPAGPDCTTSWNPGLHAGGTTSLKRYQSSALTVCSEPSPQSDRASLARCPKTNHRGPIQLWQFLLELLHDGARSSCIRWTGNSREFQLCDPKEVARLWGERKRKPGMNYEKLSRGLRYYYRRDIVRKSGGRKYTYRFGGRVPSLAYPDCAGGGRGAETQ
# How it was run: as §1
# ELF3 = target: T11, ELF3 (Homo sapiens, UniProt P78545 1-371); conditions: protein: recombinant; tags: N-terminal GST; dsDNA, one strand shown
# T11 sequence: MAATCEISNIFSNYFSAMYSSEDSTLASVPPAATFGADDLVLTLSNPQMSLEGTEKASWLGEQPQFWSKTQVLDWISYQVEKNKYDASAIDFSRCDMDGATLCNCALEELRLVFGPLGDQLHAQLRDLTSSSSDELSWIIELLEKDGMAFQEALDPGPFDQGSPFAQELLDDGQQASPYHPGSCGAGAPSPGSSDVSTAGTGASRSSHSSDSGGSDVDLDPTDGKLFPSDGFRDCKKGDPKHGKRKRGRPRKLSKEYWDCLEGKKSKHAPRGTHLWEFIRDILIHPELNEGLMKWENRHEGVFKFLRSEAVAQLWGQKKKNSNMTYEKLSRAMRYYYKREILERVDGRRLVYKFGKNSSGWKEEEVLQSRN
# How it was run: as §1
# CRX = CRX (Homo sapiens, UniProt O43186 1-299); conditions: protein: recombinant; tags: N-terminal GST; dsDNA, one strand shown
# Chain of CRX (O43186 whole entry): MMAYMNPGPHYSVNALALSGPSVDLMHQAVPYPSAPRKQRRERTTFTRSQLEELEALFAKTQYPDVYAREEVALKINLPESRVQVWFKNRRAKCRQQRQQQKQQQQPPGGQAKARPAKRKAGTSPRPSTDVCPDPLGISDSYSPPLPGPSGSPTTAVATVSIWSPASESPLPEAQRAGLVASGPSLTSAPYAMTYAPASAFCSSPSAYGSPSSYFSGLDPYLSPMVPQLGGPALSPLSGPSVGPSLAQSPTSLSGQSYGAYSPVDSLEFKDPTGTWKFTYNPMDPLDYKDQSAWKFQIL
# How it was run: as §1
# ETV1 = ETV1 (Homo sapiens, UniProt P50549 1-477); conditions: protein: recombinant; tags: N-terminal GST; dsDNA, one strand shown
# Chain of ETV1 (P50549 whole entry): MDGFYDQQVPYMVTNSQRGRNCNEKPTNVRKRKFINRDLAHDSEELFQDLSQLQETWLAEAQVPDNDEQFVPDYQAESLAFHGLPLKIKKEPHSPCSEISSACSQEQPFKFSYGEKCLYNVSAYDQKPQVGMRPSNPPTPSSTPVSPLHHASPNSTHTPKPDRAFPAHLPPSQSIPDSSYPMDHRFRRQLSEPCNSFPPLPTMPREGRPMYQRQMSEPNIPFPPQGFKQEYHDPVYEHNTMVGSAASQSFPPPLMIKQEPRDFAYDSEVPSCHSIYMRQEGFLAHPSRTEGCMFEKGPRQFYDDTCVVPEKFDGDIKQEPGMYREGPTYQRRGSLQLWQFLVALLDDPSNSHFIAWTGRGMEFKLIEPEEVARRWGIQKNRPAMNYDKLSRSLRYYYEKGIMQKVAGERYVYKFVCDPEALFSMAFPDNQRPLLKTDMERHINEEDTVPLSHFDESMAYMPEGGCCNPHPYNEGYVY
# How it was run: as §1
sequence,measurement,setting,value
CCTATG,binding signal,FLI1,"1.14 fold enrichment (6-mer frequency, TF over GST control)"
same,binding signal,ELK1,"1.31 fold enrichment (6-mer frequency, TF over GST control)"
same,binding signal,GABPA,"1.31 fold enrichment (6-mer frequency, TF over GST control)"
same,binding signal,ERG,"1.14 fold enrichment (6-mer frequency, TF over GST control)"
same,binding signal,ELF1,"1.27 fold enrichment (6-mer frequency, TF over GST control)"
same,binding signal,EHF,"1.14 fold enrichment (6-mer frequency, TF over GST control)"
same,binding signal,SPI1,"1.21 fold enrichment (6-mer frequency, TF over GST control)"
same,binding signal,SPIB,"1.19 fold enrichment (6-mer frequency, TF over GST control)"
same,binding signal,ELK3,"1.18 fold enrichment (6-mer frequency, TF over GST control)"
same,binding signal,FEV,"1.17 fold enrichment (6-mer frequency, TF over GST control)"
same,binding signal,ETV5,"1.28 fold enrichment (6-mer frequency, TF over GST control)"
same,binding signal,HSF1,"1.05 fold enrichment (6-mer frequency, TF over GST control)"
same,binding signal,SPIC,"1.1 fold enrichment (6-mer frequency, TF over GST control)"
same,binding signal,ELF4,"1.3 fold enrichment (6-mer frequency, TF over GST control)"
same,binding signal,ELK4,"1.35 fold enrichment (6-mer frequency, TF over GST control)"
same,binding signal,ETV2,"1.25 fold enrichment (6-mer frequency, TF over GST control)"
same,binding signal,ELF3,"1.52 fold enrichment (6-mer frequency, TF over GST control)"
same,binding signal,CRX,"1.02 fold enrichment (6-mer frequency, TF over GST control)"
same,binding signal,ETV1,"1.24 fold enrichment (6-mer frequency, TF over GST control)"
